In PubChem BioAssay (Tox21):
Values joined by “and” are separate entries in the source; they are usually repeats but may differ in a detail not shown here. Equal values may be shown once. Results filed as inconclusive are left out. A call without a number means that no potency is given here. More than one record can exist for a structure, and the calls need not agree. Active and inactive are the calls of the source. Unless noted, calls come from the whole dose curve; as a rule, active = well fitted curve in the direction sought with a large enough effect in the repeat runs; inconclusive = weak or mixed curves; inactive = no such curve, though single readings can be large; an effect the other way counts as inactive or inconclusive.

Molecular target: Androgen receptor (Homo sapiens) (UniProt P10275)
Assay: qHTS assay to identify small molecule antagonists of the androgen receptor (AR) signaling pathway using the MDA cell line in the presence of 0.5 nM R1881 (AID 1259243); note: nearly all actives have a fitted effect of over 50% in size; note: potency is the fitted concentration of half-maximal effect
Conditions: MDA-kb2 MMTV-luciferase, R1881 0.5 nM, 16 h; series mostly up to 92.4 µM; activity, negative = inhibition: at the top concentration
Outline: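 Inhibition of R1881 (0.5 nM final) induced reporter signal was measured in human MDA-kb2 cells; note the MMTV promoter also responds to GR. Exposure lasted 16 hr at 37C.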

Chain of Androgen receptor (Homo sapiens) (P10275 whole entry, looked up): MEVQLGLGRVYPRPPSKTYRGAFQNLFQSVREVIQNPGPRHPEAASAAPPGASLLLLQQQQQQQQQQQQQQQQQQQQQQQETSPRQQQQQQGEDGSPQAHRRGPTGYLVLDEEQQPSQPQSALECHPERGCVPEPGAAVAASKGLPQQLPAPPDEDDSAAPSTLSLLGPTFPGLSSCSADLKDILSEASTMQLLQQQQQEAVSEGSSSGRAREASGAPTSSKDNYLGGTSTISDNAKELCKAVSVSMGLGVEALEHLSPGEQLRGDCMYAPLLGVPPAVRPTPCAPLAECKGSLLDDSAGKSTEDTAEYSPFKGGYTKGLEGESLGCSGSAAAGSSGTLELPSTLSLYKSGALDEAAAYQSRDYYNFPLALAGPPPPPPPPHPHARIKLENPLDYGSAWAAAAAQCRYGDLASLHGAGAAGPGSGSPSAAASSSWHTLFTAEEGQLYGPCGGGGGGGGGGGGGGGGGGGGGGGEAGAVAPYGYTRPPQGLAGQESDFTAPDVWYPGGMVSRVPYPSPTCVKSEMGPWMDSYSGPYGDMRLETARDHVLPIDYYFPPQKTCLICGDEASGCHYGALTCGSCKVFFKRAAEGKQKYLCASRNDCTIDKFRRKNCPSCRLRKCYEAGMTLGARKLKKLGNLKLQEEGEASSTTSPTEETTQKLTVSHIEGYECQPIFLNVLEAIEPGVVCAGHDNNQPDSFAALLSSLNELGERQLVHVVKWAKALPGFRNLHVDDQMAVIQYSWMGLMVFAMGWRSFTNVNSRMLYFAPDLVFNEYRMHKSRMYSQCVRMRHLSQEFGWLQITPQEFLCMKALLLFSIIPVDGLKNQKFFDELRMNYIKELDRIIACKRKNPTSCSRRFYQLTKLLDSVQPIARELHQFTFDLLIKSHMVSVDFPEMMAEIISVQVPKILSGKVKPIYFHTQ

Structure (SMILES) | Potency | activity, negative = inhibition
CCCCC(CC)COC(=O)c1ccc(C(=O)OCC(CC)CCCC)c(C(=O)OCC(CC)CCCC)c1 (stereo not given) | inactive | 
c1cc(OCC2CO2)ccc1Cc1ccc(OCC2CO2)cc1 (stereo not given) |  | -8.55% (inactive)
CC(C)Oc1cc(-n2nc(C(C)(C)C)oc2=O)c(Cl)cc1Cl | 54.5 µM (active) | 
N#Cc1cc(Br)c(O)c(Br)c1 | 61.1 µM (active) and 46.8 µM (active) | 
O=[N+]([O-])c1ccc(O)c([N+](=O)[O-])c1 | 30.8 µM (active) and 54.5 µM (active) | 
CCN(CC)C(=O)/C(Cl)=C(\C)OP(=O)(OC)OC | inactive | 
Nc1ccncc1 | inactive | 

Molecular target: Estrogen receptor (Homo sapiens) (UniProt P03372)
Assay: qHTS assay to identify small molecule antagonists of the estrogen receptor alpha (ER-alpha) signaling pathway using the BG1 cell line in the presence of 0.1 nM 17-beta-estradiol (AID 1259244); note: nearly all actives have a fitted effect of over 50% in size; note: potency is the fitted concentration of half-maximal effect
Conditions: VM7Luc4E2 (BG1) ERE-luciferase, antagonist mode, 0.1 nM E2, 22 h; series mostly up to 92.4 µM; activity change, negative = inhibition: at the top concentration
Outline: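 Quantitative high-throughput screen in VM7Luc4E2 cells: compound plus 0.1 nM E2 (final), 22 h, 37C, 5% CO2; ONE-Glo added, 30 min room temperature, luminescence measured.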

Chain of Estrogen receptor (Homo sapiens) (P03372 whole entry, looked up): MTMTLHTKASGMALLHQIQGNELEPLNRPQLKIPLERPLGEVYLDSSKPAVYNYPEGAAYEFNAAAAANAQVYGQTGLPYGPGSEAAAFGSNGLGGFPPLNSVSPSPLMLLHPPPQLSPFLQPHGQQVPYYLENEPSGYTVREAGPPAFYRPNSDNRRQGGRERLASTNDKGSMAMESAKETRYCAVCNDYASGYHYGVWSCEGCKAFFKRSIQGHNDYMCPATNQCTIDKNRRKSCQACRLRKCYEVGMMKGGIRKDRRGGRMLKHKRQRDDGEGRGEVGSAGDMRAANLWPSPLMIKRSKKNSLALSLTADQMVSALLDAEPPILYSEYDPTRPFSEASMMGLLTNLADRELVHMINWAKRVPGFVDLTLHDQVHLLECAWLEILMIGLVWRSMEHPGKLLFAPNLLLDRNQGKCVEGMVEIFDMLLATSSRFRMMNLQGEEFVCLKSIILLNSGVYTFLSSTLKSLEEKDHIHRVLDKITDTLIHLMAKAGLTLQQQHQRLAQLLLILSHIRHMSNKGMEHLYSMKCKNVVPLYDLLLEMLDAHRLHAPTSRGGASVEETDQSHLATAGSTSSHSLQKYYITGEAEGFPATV

Structure (SMILES) | Potency | activity change, negative = inhibition
C[C@]12CCC(=O)C(O)=C1CC[C@@H]1[C@@H]2CC[C@]2(C)C(=O)CC[C@@H]12 | inactive | 
O=C(NC(=O)c1c(F)cccc1F)Nc1ccc(Cl)cc1 | inactive | 
c1cc(OCC2CO2)ccc1Cc1ccc(OCC2CO2)cc1 (stereo not given) | inactive | 
C#CCOS(=O)OC1CCCCC1Oc1ccc(C(C)(C)C)cc1 (stereo not given) | 8.64 µM (active) and 15.4 µM (active) | 
CCN(CC)C(=O)SCc1ccc(Cl)cc1 | inactive | 
CC(C)Oc1cc(-n2nc(C(C)(C)C)oc2=O)c(Cl)cc1Cl | 61.1 µM (active) | 
O=C(Nc1ccc(Br)cc1)c1cc(Br)cc(Br)c1O | 6.83 µM (active) and 10.9 µM (active) | 
CNC(=O)Oc1cccc2c1OC(C)(C)O2 | inactive | 
CC(C)=CC1C(C(=O)OCc2coc(Cc3ccccc3)c2)C1(C)C (stereo not given) | inactive | 
NNC(N)=S | 63.5 µM (active) and inactive | 
Nc1cccnc1 | inactive | 
N#Cc1cc(Br)c(O)c(Br)c1 | 61.1 µM (active) and 41.7 µM (active) | 
O=[N+]([O-])c1ccc(O)c([N+](=O)[O-])c1 | 48.8 µM (active) and 48.6 µM (active) | 
CCN(CC)C(=O)/C(Cl)=C(\C)OP(=O)(OC)OC | inactive | 
COP(=S)(OC)Oc1ccc([N+](=O)[O-])cc1 | inactive | 
O=S(=O)(Oc1ccc(Cl)cc1)c1ccc(Cl)cc1 | inactive | 
N#CC(Br)Br | inactive | 
CCC(C)(C)c1ccc(O)cc1 | inactive | 
Nn1cnnc1 | inactive | 
NC(=S)Nc1ccccc1 | 27.8 µM (active) and inactive | 
Nc1ccncc1 | inactive | 
Oc1c(Cl)c(Cl)c(Cl)c(Cl)c1Cl | 30 µM (active) and 30.6 µM (active) | 
CCOc1cc(Oc2ccc(C(F)(F)F)cc2Cl)ccc1[N+](=O)[O-] |  | -10.2% (inactive)
CC(C)c1ccc(CO)cc1 | inactive | 
CCOC(=O)C(C)OC(=O)c1cc(Oc2ccc(C(F)(F)F)cc2Cl)ccc1[N+](=O)[O-] (stereo not given) | inactive | 
Clc1nc(Cl)nc(Cl)n1 | inactive | 
CCOCN(C(=O)CCl)c1c(C)cccc1CC | 45.9 µM (active) and 48.6 µM (active) | 

Tested on: not listed separately
Assay: qHTS assay to identify small molecule phospholipidosis (PLD) inducers (AID 1259344; active = well fitted curve in the direction sought with a large enough effect; an effect the other way counts as inactive or inconclusive)
Conditions: HepG2 phospholipidosis, LipidTOX Red imaging, 24 h; series mostly up to 38.3 µM; PLD induction: at the top concentration
Outline: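 HepG2 cells grown on collagen I take up LipidTOX Red while exposed to compound for 24 h; after fixation they are imaged at 20x and pit metrics are extracted.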

Structure (SMILES) | outcome | PLD induction
Oc1cc(Cl)ccc1Oc1ccc(Cl)cc1Cl | inactive | 
O=C(Nc1ccc(Br)cc1)c1cc(Br)cc(Br)c1O |  | -1.1% (inactive)
CCN(CC)C(=O)/C(Cl)=C(\C)OP(=O)(OC)OC |  | -0.194% (inactive)
Oc1cc(Cl)c(Cl)cc1Cl |  | -0.289% (inactive)
CCOP(=S)(OCC)O/N=C(\C#N)c1ccccc1 |  | 13% (inactive)
CCC(C)(C)c1ccc(O)cc1 |  | 0.892% (inactive)
Nc1ccncc1 |  | -0.674% (inactive)
CCOc1cc(C=O)ccc1O |  | 0.867% (inactive)

Tested on: not listed separately
Assay: qHTS assay to identify small molecule HDAC inhibitors (AID 1259364); note: nearly all actives have a fitted effect of over 45% in size; note: potency is the fitted concentration of half-maximal effect; for activity change, negative = inhibition: top concentration of the series differs between compounds
Conditions: HCT-116 HDAC-Glo I/II luminescence, 2 h; series mostly up to 92.4 µM; activity change, negative = inhibition: at the top concentration
Outline: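 Endogenous HDAC class I/II activity was measured in wild-type HCT-116 cells by HDAC-Glo luminescence after 2 h compound treatment.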

Structure (SMILES) | Potency
CCCCC(CC)COC(=O)c1ccc(C(=O)OCC(CC)CCCC)c(C(=O)OCC(CC)CCCC)c1 (stereo not given) | inactive
C[C@]12CCC(=O)C(O)=C1CC[C@@H]1[C@@H]2CC[C@]2(C)C(=O)CC[C@@H]12 | inactive
Oc1cc(Cl)ccc1Oc1ccc(Cl)cc1Cl | inactive
CCC(C)(c1ccc(O)cc1)c1ccc(O)cc1 | inactive
O=C(NC(=O)c1c(F)cccc1F)Nc1ccc(Cl)cc1 | inactive
c1cc(OCC2CO2)ccc1Cc1ccc(OCC2CO2)cc1 (stereo not given) | inactive
C#CCOS(=O)OC1CCCCC1Oc1ccc(C(C)(C)C)cc1 (stereo not given) | inactive
CCN(CC)C(=O)SCc1ccc(Cl)cc1 | inactive
CC(C)Oc1cc(-n2nc(C(C)(C)C)oc2=O)c(Cl)cc1Cl | inactive
O=C(Nc1ccc(Br)cc1)c1cc(Br)cc(Br)c1O | 6.83 µM (active) and 6.11 µM (active) and 6.68 µM (active)
CNC(=O)Oc1cccc2c1OC(C)(C)O2 | inactive
CC(C)=CC1C(C(=O)OCc2coc(Cc3ccccc3)c2)C1(C)C (stereo not given) | inactive
NNC(N)=S | inactive
Nc1cccnc1 | inactive
CN(C)c1ccc(C(=O)c2ccc(N(C)C)cc2)cc1 | inactive and 48.6 µM (active)
N#Cc1cc(Br)c(O)c(Br)c1 | inactive
O=[N+]([O-])c1ccc(O)c([N+](=O)[O-])c1 | 30.8 µM (active) and 27.3 µM (active)
CCN(CC)C(=O)/C(Cl)=C(\C)OP(=O)(OC)OC | inactive
Oc1cc(Cl)c(Cl)cc1Cl | inactive

Structure (SMILES) | Potency
CCOC(=S)S | inactive
COP(=S)(OC)Oc1ccc([N+](=O)[O-])cc1 | inactive
O=S(=O)(Oc1ccc(Cl)cc1)c1ccc(Cl)cc1 | inactive
N#CC(Br)Br | inactive
CCOP(=S)(OCC)O/N=C(\C#N)c1ccccc1 | inactive
CCC(C)(C)c1ccc(O)cc1 | inactive
Nn1cnnc1 | inactive
NC(=S)Nc1ccccc1 | inactive
Nc1ccncc1 | inactive
CC(O)CCO (stereo not given) | inactive
Oc1c(Cl)c(Cl)c(Cl)c(Cl)c1Cl | inactive
CCOc1cc(Oc2ccc(C(F)(F)F)cc2Cl)ccc1[N+](=O)[O-] | inactive
CCOc1cc(C=O)ccc1O | inactive
CC(C)c1ccc(CO)cc1 | inactive
CCOC(=O)C(C)OC(=O)c1cc(Oc2ccc(C(F)(F)F)cc2Cl)ccc1[N+](=O)[O-] (stereo not given) | inactive
Clc1nc(Cl)nc(Cl)n1 | inactive
O=C1C=CC(=O)C=C1 | inactive
CCOCN(C(=O)CCl)c1c(C)cccc1CC | inactive
C=CCc1ccc(OC)cc1 | inactive
